# Test results as given in the supplement of paper PMC10849652.
# Targets with a hit are over-represented here; the source holds about 8,800 in all. About 0.5% of all pairs of compound and target were hits. A number with no mark means an inactive call.
# How the values were obtained:
# Assay in all cases: log2 fold change, soluble protein after heating vs DMSO (PISA); higher = thermal stabilisation; K562 lysate, 10 uM; active = over 0.2 and 3.5 SD of the protein, either way, in both replicates (recomputed)
# alvocidib = compound: CN1CC[C@H](c2c(O)cc(O)c3c(=O)cc(-c4ccccc4Cl)oc23)[C@H](O)C1 [alvocidib]
# Outline: (§1)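 Following dounce homogenisation of K562 pellets in PBS pH 7.4 with 1 mM MgCl2, crude extract at 1 mg/mL protein was incubated for 30 min with 10 μM compound. Aliquots were then heated for 3 min over 48°C-58°C and pooled, NP-40 was added to 0.5% at 4°C, and soluble protein was recovered as the supernatant at 21,000xg for 90 min. Channel-sum-equalised TMTpro 16plex LC-MS/MS quantified this protein. Each value, from duplicates, is a log-two fold change in thermal stability relative to solvent controls.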
# Tubastatin A = compound: CN1CCc2c(c3ccccc3n2Cc2ccc(C(=O)NO)cc2)C1 [Tubastatin A]
# Outline: as §1
# [1] = compound: CNC(=O)C1=CC=CC=C1NC2=NC(=NC=C2Cl)NC3=C(C=C(C=C3)N4CCOCC4)OC
# Outline: as §1
# defactinib = compound: CNC(=O)c1ccc(Nc2ncc(C(F)(F)F)c(NCc3nccnc3N(C)S(C)(=O)=O)n2)cc1 [defactinib]
# Outline: as §1
# [2] = compound: CNc1nc(-c2ccc3c(N)n[nH]c3c2)cc(N2C[C@@H](C(=O)NC3CCCCC3)CC[C@H]2C)n1
# Outline: as §1
# encorafenib = compound: COC(=O)N[C@@H](C)CNc1nccc(-c2cn(C(C)C)nc2-c2cc(Cl)cc(NS(C)(=O)=O)c2F)n1 [encorafenib]
# Outline: as §1
# [3] = compound: COC(=O)[C@H](CCSC)NC(=O)C1=C(C=C(C=C1)NC[C@H](CS)N)C2=CC=CC=C2
# Outline: as §1
# alisertib = compound: COc1cc(Nc2ncc3c(n2)-c2ccc(Cl)cc2C(c2c(F)cccc2OC)=NC3)ccc1C(=O)O [alisertib]
# Outline: as §1
# [4] = compound: COc1cc2nc(-c3cc(F)ccc3O)nc(N[C@@H]3CNC[C@H]3C(C)(C)O)c2cc1OC
# Outline: as §1
# gefitinib = compound: COc1cc2ncnc(Nc3ccc(F)c(Cl)c3)c2cc1OCCCN1CCOCC1 [gefitinib]
# Outline: as §1
# Sequence of UniProt P80303 (P80303 whole entry, looked up): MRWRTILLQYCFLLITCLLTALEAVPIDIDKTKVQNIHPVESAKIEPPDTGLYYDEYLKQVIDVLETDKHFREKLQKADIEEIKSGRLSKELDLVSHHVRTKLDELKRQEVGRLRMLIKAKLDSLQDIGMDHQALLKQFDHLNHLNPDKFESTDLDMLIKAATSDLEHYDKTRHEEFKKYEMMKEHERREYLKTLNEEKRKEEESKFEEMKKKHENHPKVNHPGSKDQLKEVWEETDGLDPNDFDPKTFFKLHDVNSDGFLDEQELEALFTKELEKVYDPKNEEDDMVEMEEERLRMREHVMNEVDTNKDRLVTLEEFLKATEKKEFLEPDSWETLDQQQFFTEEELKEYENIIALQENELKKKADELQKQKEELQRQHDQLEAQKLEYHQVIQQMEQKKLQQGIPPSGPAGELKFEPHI
# Sequence of UniProt Q92621 (Q92621 whole entry, looked up): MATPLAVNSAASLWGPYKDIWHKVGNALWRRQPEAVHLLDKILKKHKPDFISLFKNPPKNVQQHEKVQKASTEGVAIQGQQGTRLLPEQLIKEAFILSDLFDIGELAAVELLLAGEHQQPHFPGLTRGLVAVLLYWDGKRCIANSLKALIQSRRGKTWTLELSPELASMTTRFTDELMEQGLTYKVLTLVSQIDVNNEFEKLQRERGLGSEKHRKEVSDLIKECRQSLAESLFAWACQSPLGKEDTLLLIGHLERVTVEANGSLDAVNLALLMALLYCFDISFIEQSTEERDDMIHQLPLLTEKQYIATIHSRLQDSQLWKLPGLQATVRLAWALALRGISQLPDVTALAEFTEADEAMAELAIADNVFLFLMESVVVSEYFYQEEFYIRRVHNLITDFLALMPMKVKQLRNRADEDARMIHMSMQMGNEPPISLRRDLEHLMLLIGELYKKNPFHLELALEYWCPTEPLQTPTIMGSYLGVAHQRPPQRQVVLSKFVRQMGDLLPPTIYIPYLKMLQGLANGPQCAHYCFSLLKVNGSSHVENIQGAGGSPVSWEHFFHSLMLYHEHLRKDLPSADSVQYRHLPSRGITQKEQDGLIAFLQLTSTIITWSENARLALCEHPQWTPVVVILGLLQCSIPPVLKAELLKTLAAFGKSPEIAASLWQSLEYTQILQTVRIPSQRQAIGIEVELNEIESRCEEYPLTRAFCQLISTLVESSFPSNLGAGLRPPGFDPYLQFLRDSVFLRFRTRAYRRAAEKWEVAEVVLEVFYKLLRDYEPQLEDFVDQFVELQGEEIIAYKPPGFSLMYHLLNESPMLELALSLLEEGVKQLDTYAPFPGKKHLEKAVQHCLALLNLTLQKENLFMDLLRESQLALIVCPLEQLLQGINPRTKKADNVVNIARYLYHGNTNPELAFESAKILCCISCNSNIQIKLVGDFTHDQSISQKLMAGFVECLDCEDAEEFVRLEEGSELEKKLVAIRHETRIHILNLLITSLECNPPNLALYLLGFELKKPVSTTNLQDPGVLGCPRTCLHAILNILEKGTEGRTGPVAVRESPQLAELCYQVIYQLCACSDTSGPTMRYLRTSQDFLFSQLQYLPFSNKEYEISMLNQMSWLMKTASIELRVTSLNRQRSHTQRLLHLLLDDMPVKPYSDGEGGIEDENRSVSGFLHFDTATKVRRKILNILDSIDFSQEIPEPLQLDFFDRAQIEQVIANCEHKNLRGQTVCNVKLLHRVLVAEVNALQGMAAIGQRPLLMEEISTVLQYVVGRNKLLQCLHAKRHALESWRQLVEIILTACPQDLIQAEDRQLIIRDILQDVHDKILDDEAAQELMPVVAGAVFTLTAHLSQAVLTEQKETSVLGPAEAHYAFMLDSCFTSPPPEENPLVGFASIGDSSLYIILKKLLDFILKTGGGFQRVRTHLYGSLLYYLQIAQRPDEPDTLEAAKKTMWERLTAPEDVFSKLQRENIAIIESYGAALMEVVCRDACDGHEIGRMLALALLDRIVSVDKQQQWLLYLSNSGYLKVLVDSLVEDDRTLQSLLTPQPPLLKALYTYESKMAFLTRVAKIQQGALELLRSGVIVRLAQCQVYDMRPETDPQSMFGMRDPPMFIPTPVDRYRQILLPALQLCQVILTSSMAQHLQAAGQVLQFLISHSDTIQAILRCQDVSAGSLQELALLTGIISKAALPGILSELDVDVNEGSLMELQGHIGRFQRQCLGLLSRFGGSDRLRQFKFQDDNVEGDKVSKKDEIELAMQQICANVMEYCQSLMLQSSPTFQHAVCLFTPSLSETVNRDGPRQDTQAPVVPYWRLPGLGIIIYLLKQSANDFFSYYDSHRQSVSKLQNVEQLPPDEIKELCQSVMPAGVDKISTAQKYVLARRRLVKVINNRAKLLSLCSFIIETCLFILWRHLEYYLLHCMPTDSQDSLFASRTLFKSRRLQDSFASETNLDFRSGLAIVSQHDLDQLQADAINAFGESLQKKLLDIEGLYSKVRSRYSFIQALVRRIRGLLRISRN
# Sequence of UniProt Q8TD19 (Q8TD19 whole entry, looked up): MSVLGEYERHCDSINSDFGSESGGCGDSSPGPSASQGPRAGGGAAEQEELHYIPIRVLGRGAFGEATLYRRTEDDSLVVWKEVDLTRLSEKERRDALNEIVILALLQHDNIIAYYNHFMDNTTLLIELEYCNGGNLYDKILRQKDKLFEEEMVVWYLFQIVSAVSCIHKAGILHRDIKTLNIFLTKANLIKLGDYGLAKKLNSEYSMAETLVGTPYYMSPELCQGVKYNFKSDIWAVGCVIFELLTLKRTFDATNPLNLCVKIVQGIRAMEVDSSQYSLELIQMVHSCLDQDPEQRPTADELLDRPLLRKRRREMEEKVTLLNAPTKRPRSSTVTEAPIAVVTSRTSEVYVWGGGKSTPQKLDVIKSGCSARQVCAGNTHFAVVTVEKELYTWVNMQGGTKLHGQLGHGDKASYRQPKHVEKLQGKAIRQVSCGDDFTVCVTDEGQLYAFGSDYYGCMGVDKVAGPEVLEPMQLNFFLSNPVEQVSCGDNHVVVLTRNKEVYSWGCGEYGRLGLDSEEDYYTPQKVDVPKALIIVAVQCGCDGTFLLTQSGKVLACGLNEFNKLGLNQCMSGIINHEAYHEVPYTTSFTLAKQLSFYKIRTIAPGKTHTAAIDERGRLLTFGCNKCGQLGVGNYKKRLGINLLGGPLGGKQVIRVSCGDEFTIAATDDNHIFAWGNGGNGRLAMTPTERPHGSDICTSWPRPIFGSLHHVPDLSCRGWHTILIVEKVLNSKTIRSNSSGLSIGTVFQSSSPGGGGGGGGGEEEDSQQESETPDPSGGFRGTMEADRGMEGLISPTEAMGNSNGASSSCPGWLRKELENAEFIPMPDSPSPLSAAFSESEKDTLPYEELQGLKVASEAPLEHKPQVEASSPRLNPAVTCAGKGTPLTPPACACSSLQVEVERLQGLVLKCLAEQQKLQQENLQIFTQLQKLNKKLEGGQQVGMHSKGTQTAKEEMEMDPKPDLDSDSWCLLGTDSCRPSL
# Sequence of UniProt Q9Y217 (Q9Y217 whole entry, looked up): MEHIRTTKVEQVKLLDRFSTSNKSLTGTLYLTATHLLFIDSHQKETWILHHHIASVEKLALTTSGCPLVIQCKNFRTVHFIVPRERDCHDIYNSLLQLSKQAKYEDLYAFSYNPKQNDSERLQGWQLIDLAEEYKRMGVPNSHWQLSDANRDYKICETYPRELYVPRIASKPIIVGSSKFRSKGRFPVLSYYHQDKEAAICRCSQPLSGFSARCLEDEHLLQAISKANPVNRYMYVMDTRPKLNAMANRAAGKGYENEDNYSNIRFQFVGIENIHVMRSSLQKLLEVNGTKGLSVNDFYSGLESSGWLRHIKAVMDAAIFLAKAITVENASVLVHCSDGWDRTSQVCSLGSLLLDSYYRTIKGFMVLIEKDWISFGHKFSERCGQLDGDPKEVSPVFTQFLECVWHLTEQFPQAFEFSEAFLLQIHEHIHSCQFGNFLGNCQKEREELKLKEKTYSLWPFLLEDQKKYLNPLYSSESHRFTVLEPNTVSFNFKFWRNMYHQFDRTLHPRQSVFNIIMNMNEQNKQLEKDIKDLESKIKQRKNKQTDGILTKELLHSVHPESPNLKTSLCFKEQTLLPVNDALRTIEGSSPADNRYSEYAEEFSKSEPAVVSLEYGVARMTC
# Sequence of UniProt Q6IBW4 (Q6IBW4 whole entry, looked up): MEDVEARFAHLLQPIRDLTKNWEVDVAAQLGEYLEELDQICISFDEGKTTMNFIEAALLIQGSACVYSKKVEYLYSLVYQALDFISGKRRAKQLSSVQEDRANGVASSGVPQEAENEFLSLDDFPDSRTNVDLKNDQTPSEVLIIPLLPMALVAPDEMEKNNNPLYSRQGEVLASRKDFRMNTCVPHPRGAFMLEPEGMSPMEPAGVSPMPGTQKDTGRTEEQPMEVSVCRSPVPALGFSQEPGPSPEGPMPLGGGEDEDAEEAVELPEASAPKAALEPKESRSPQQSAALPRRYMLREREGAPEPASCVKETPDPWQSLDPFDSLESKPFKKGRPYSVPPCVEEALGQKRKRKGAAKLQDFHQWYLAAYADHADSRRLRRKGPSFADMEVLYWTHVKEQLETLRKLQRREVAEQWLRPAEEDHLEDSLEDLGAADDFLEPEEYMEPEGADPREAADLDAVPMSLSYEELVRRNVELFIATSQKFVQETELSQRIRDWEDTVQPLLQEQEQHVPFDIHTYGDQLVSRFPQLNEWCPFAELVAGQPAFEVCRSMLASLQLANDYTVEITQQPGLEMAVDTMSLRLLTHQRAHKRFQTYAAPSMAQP
# Sequence of UniProt Q9BRA0 (Q9BRA0 whole entry, looked up): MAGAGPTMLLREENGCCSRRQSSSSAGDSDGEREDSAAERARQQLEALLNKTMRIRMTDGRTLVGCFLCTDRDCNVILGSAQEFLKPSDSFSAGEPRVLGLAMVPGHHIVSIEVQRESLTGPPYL
# Sequence of UniProt Q99836 (Q99836 whole entry, looked up): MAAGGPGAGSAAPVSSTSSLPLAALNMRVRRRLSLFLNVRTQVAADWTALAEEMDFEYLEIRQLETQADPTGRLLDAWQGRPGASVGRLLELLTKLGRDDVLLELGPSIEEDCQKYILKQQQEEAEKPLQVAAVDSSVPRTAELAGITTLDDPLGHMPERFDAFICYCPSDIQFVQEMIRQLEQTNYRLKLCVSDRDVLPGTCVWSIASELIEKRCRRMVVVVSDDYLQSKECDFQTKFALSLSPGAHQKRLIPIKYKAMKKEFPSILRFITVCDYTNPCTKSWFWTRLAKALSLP
Target,log2 fold change (alvocidib),log2 fold change (Tubastatin A),log2 fold change [1],log2 fold change (defactinib),log2 fold change [2],log2 fold change (encorafenib),log2 fold change [3],log2 fold change (alisertib),log2 fold change [4],log2 fold change (gefitinib)
NPM3 (UniProt O75607),-0.04,0.015,-0.017,0.062,0.011,0.012,0.028,-0.002,0.023,-0.015
NEDD8 (UniProt Q15843),0.169,0.132,0.083,0.019,0.037,0.015,-0.062,0.021,-0.03,-0.148
PARG (UniProt Q86W56),0.03,-0.055,0.029,0.041,-0.016,0.027,0.042,0,0.01,0.046
NUP205 (UniProt Q92621),-0.02,-0.078,0.012,0.015,-0.003,0.016,-0.081,0.008,0,-0.018
NEK7 (UniProt Q8TDX7),-0.055,-0.113,0.552 (active),0.007,-0.013,0,0.003,0.038,0.057,-0.049
NEK9 (UniProt Q8TD19),-0.062,-0.062,0.193,0.08,-0.009,-0.018,-0.008,-0.048,-0.01,-0.039
MYBL2 (UniProt P10244),0,-0.15,0.045,0.113,-0.016,0.088,-0.023,,,
NF1 (UniProt P21359),0.03,-0.098,0.029,0.012,0.009,0.026,-0.267,0.03,0.006,0.058
NCAPH2 (UniProt Q6IBW4),0.038,-0.193,0,0.005,-0.084,0.064,-0.039,-0.027,0.01,-0.048
NOA1 (UniProt Q8NC60),-0.016,-0.11,0.063,-0.076,0.063,-0.049,-0.023,0.039,0.023,-0.042
NSL1 (UniProt Q96IY1),-0.026,-0.084,0.016,0.034,-0.004,-0.055,0.094,0.019,-0.014,-0.004
NUCB2 (UniProt P80303),0.061,0.036,0.007,-0.039,0.005,0.001,-0.027,0.003,0.014,0.004
MTCH2 (UniProt Q9Y6C9),-0.032,-0.046,0.043,-0.003,0.047,-0.01,0.043,0.013,-0.062,-0.007
NUDT4 isoform 2 (UniProt Q9NZJ9),-0.001,-0.101,0.01,-0.07,0.073,0.025,-0.129,0.012,0.003,-0.023
NUP188 (UniProt Q5SRE5),0.004,-0.049,-0.018,0.038,-0.016,-0.045,0.043,-0.007,0.025,0.011
OGT (UniProt O15294),0.045,-0.129,0.054,0.018,0.019,0.043,0.121,0.01,0.007,-0.015
NUDT4 (UniProt Q9NZJ9),-0.001,-0.149,0.063,0.153,-0.066,0.051,-0.17,-0.036,0.001,-0.052
MTMR6 (UniProt Q9Y217),-0.034,-0.019,0,-0.042,-0.047,0.028,-0.092,0.022,0.004,-0.053
NCAPD2 (UniProt Q15021),0.007,-0.119,0.013,0.002,-0.018,0.013,0.076,0.004,-0.005,-0.016
NFAT5 isoform 5 (UniProt O94916),-0.026,0.003,-0.027,0.007,0.077,0.043,-0.041,-0.072,-0.01,0.454 (active)
NSUN2 (UniProt Q08J23),0.019,-0.097,-0.018,0.007,-0.024,-0.011,0.096,0.014,-0.007,-0.02
NCOR1 (UniProt O75376),-0.028,-0.027,0.018,0.06,0.021,0.015,-0.007,0.01,0.018,-0.019
NOSTRIN (UniProt Q8IVI9),-0.009,-0.35 (active),0.027,0.07,0.061,-0.112,0.11,-0.019,0,0.004
NMT1 (UniProt P30419),0.021,0.001,0.001,0.031,0.011,-0.001,0.087,-0.005,0.007,-0.006
NONO (UniProt Q15233),0.049,-0.126,0.04,-0.01,0.014,0.011,0.102,0.026,-0.004,0.007
OCRL (UniProt Q01968),-0.002,-0.105,0.074,0.123,-0.051,0.045,-0.006,0.016,-0.082,0.049
NIPBL (UniProt Q6KC79),-0.008,-0.183,-0.04,0.006,0,0.008,0.09,-0.066,0.035,0.027
MTA2 (UniProt O94776),0.005,-0.049,-0.002,0.016,-0.01,0.009,0.134,0.012,-0.005,-0.02
NAA38 isoform 2 (UniProt Q9BRA0),-0.143,-0.005,0.01,0.013,0.03,-0.022,0.001,0.05,0.022,-0.017
MYD88 isoform 6 (UniProt Q99836),0,-0.216,-0.006,0.013,0.001,0.003,-0.003,0.021,-0.005,-0.039
